“And” between values parts separate entries of the source, which are not always exact repeats. Identical values can stand only once. Out of some 5,500 compounds screened, about 2,000 (36%) were called active. Inconclusive results (about 18%) are left out. Cut-off read from the data, not from the text of the source: active = normalized growth mostly below about 0.91 (no sharp cut-off); inconclusive = no clear call, values can overlap the other calls; inactive = mostly above about 0.92. The list shows a part of the results.
Assay: chemical genetic growth profiling, strain panel (AID 1159580);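 note: tested at 20 µM; growth read once vehicle control cultures reached saturation at 30 °C; 1 = growth at the plate median or of vehicle wells; lower values mean less growth of the strain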
Settings: S. cerevisiae deletion strains, growth OD

Measured: normalized growth

CN1CCC[C@H]1c1cccnc1
inactive: locus YAL013W, strain DEP1, hits give low values 0.998 | locus YAL021C, strain ccr4, hits give low values 1.02 | locus YAL026C, strain drs2, hits give low values 1.03 | locus YAL030W, strain snc1, hits give low values 1.02 | locus YBL061C, strain skt5, hits give low values 1.03 | locus YBR009C, strain hhf1, hits give low values 1.02 | locus YBR021W, strain FUR4, hits give low values 0.968 | locus YBR023C, strain chs3, hits give low values 1.05 | locus YBR171W, strain sec66, hits give low values 1.05 | locus YBR229C, strain ROT2, hits give low values 0.992 | locus YBR231C, strain swc5, hits give low values 1.02 | locus YBR279W, strain paf1, hits give low values 1.02 | locus YCL011C, strain gbp2, hits give low values 1.03 | locus YCL016C, strain dcc1, hits give low values 1.03 | locus YCL029C, strain bik1, hits give low values 0.995 | locus YCL061C, strain MRC1, hits give low values 1 | locus YCL069W, strain vba3, hits give low values 1.04 | locus YCR088W, strain abp1, hits give low values 1.02 | locus YDL005C, strain med2, hits give low values 1.03 | locus YDL035C, strain GPR1, hits give low values 1.01 | locus YDL040C, strain nat1, hits give low values 1.02 | locus YDL074C, strain BRE1, hits give low values 1.03 | locus YDL101C, strain DUN1, hits give low values 0.994 | locus YDL134C, strain PPH21, hits give low values 0.994 | locus YDL185W, strain tfp1, hits give low values 0.983 | locus YDL192W, strain arf1, hits give low values 0.997 | locus YDR001C, strain nth1, hits give low values 1.03 | locus YDR069C, strain doa4, hits give low values 1.02 | locus YDR101C, strain arx1, hits give low values 1 | locus YDR137W, strain rgp1, hits give low values 1.05 | locus YDR150W, strain NUM1, hits give low values 0.999 | locus YDR159W, strain sac3, hits give low values 1 | locus YDR162C, strain NBP2, hits give low values 1.03 | locus YDR195W, strain ref2 1.02 | locus YDR297W, strain sur2, hits give low values 1.02 | locus YDR318W, strain mcm21, hits give low values 0.983 | locus YDR334W, strain swr1, hits give low values 1.03 | locus YDR335W, strain msn5, hits give low values 1.03 | locus YDR388W, hits give low values 0.996 | locus YDR392W, strain spt3, hits give low values 0.964 | locus YDR502C, strain sam2, hits give low values 1 | locus YEL003W, strain gim4, hits give low values 1.02 | locus YEL037C, strain rad23, hits give low values 1.03 | locus YEL061C, strain CIN8 (second series), hits give low values 1.03 | locus YEL061C, strain CIN8, hits give low values 0.993 | locus YER015W, strain faa2, hits give low values 1.03 | locus YER016W, strain bim1, hits give low values 1.02 | locus YER110C, hits give low values 0.985 | locus YER111C, strain swi4, hits give low values 1.04 | locus YER155C, strain BEM2 (second series), hits give low values 0.991 | locus YER155C, strain BEM2, hits give low values 0.992 | locus YER167W, strain BCK2, hits give low values 0.98 | locus YFR010W, strain ubp6, hits give low values 1.03 | locus YGL078C, strain dbp3, hits give low values 0.994 | locus YGL086W, strain mad1, hits give low values 0.969 | locus YGL167C, strain pmr1, hits give low values 1.04 | locus YGL173C, strain kem1, hits give low values 1.03 | locus YGL227W, strain vid30, hits give low values 1.04 | locus YGL240W, strain doc1, hits give low values 1 | locus YGL248W, strain PDE1, hits give low values 0.985 | locus YGL253W, strain hxk2, hits give low values 1.04 | locus YGR078C, strain PAC10, hits give low values 1.04 | locus YGR135W, strain pre9, hits give low values 1 | locus YGR229C, strain SMI1, hits give low values 1.02 | locus YGR252W, strain gcn5, hits give low values 0.949 | locus YHR013C, strain ard1, hits give low values 1.06 | locus YHR027C, strain rpn1, hits give low values 1.03 | locus YHR030C, strain SLT2, hits give low values 0.991 and 0.959 | locus YHR079C, strain IRE1 (second series), hits give low values 0.996 | locus YHR079C, strain IRE1, hits give low values 1.03 | locus YHR094C, strain hxt1, hits give low values 0.989 | locus YHR129C, strain ARP1, hits give low values 0.99 | locus YHR142W, strain chs7, hits give low values 1.06 | locus YHR200W, strain rpn10, hits give low values 0.981 | locus YIL066C, strain RNR3, hits give low values 0.985 | locus YIL073C, strain SPO22, hits give low values 0.968 | locus YIL125W, strain kgd1, hits give low values 0.997 | locus YIR030C, strain dcg1, hits give low values 0.995 | locus YJL092W, strain hpr5, hits give low values 1.02 | locus YJL095W, strain BCK1 (second series), hits give low values 1.02 | locus YJL095W, strain BCK1, hits give low values 1.01 and 0.947 | locus YJL115W, strain asf1, hits give low values 1.02 | locus YJL129C, strain trk1, hits give low values 1.07 | locus YJL134W, strain LCB3, hits give low values 0.989 | locus YJL154C, strain vps35, hits give low values 1.02 | locus YJL164C, strain tpk1, hits give low values 1.02 | locus YJL166W, strain qcr8, hits give low values 1.03 | locus YJL168C, strain set2, hits give low values 0.994 | locus YJL187C, strain SWE1 (second series), hits give low values 0.997 | locus YJL187C, strain SWE1, hits give low values 1.02 | locus YJR043C, strain POL32, hits give low values 0.995 | locus YJR066W, strain TOR1, hits give low values 0.943

From PubChem BioAssay AID1159580 (chemical genetic matrix, 2015)
